# Measurements from PMC11006913.
# Positions count from the first letter of the chain named.
# Columns and labels:
# Assay in all cases: PBM; 200 nM protein, PBS
# Settings in all cases: dsDNA, one strand shown
# [1] = molecular target: T1, VENTX (Homo sapiens, UniProt O95231 78-163, R121Q)
# T1 sequence: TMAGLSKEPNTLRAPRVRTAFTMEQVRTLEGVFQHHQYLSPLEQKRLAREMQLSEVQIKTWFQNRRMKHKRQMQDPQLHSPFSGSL
# [2] = molecular target: HOXA4 (Homo sapiens, UniProt Q00056 201-287, W262R)
# [3] = molecular target: T2, VENTX (Homo sapiens, UniProt O95231 78-163)
# T2 sequence: T1 sequence with Q44R
# [4] = molecular target: T3, VENTX (Homo sapiens, UniProt O95231 78-163, Y115F)
# T3 sequence: T1 sequence with Y38F, Q44R
# [5] = molecular target: HOXA4 (Homo sapiens, UniProt Q00056 201-287, R217L)
# HOXA4 (Homo sapiens, UniProt Q00056 201-287, R217L), sequence (Q00056 201-287 R217L): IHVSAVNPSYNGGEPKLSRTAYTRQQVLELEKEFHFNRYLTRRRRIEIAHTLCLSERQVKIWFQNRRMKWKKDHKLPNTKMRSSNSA
# [6] = molecular target: HOXD13 (Homo sapiens, UniProt P35453 263-343, T313R)
# HOXD13 (Homo sapiens, UniProt P35453 263-343, T313R), sequence (P35453 263-343 T313R): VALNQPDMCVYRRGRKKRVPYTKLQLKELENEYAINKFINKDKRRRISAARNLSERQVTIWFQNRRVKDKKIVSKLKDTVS
# [7] = molecular target: T4, NKX2-6 (Homo sapiens, UniProt A6NCS4 118-204)
# T4 sequence: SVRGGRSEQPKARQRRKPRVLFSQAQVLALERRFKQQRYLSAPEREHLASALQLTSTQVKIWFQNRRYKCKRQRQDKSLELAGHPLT
# [8] = molecular target: HOXD13 (Homo sapiens, UniProt P35453 263-343)
# HOXD13 (Homo sapiens, UniProt P35453 263-343), sequence (P35453 263-343): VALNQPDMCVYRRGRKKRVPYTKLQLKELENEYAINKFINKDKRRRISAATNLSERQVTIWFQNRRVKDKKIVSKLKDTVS
# [9] = molecular target: HOXA4 (Homo sapiens, UniProt Q00056 201-287)
# HOXA4 (Homo sapiens, UniProt Q00056 201-287), sequence (Q00056 201-287): as the sequence (Q00056 201-287 R217L) above, with L17R counted along it
# [10] = molecular target: HOXD13 (Homo sapiens, UniProt P35453 263-343, T313A)
# HOXD13 (Homo sapiens, UniProt P35453 263-343, T313A), sequence (P35453 263-343 T313A): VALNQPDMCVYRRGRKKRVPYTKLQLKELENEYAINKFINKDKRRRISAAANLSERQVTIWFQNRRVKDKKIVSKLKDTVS
# [11] = molecular target: T5, NKX2-6 (Homo sapiens, UniProt A6NCS4 118-204, F151L)
# T5 sequence: T4 sequence with F34L
# [12] = molecular target: HOXA4 (Homo sapiens, UniProt Q00056 201-287, W262F)
# HOXA4 (Homo sapiens, UniProt Q00056 201-287, W262F), sequence (Q00056 201-287 W262F): as the sequence (Q00056 201-287 R217L) above, with L17R, W62F counted along it
# [13] = molecular target: HOXC9 (Homo sapiens, UniProt P31274 178-260, K195R)
# HOXC9 (Homo sapiens, UniProt P31274 178-260, K195R), sequence (P31274 178-260 K195R): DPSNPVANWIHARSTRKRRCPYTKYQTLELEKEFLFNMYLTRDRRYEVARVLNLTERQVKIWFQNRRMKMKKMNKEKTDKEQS
# [14] = molecular target: T6, PAX4 (Homo sapiens, UniProt O43316 9-242, R200K)
# T6 sequence: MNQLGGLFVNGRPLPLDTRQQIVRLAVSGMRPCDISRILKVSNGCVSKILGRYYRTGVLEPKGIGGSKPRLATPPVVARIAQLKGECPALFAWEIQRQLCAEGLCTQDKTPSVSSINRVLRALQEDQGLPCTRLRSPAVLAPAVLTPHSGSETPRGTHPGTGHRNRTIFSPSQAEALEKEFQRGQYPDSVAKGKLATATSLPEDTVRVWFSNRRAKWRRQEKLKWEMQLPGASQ
# [15] = molecular target: HOXC9 (Homo sapiens, UniProt P31274 178-260)
# HOXC9 (Homo sapiens, UniProt P31274 178-260), sequence (P31274 178-260): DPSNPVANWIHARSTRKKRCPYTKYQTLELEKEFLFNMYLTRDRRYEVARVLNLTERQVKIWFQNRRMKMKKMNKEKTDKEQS
# [16] = molecular target: HOXC9 (Homo sapiens, UniProt P31274 178-260, R193K)
# HOXC9 (Homo sapiens, UniProt P31274 178-260, R193K), sequence (P31274 178-260 R193K): as the sequence (P31274 178-260) above, with R16K counted along it
# [17] = molecular target: T7, PAX4 (Homo sapiens, UniProt O43316 9-242, R227W)
# T7 sequence: T6 sequence with K192R, R219W
# [18] = molecular target: T8, SIX6 (Homo sapiens, UniProt O95475 114-200, L167I)
# T8 sequence: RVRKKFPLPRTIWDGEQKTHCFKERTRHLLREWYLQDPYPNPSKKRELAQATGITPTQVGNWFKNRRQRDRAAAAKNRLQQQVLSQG
# [19] = molecular target: T9, SIX6 (Homo sapiens, UniProt O95475 114-200, L143V)
# T9 sequence: T8 sequence with L30V, I54L
# [20] = molecular target: T10, SIX6 (Homo sapiens, UniProt O95475 114-200, H141N)
# T10 sequence: T8 sequence with H28N, I54L
# [21] = molecular target: T11, SIX6 (Homo sapiens, UniProt O95475 114-200, T165P)
# T11 sequence: T8 sequence with T52P, I54L
# [22] = molecular target: T12, SIX6 (Homo sapiens, UniProt O95475 114-200, L167M)
# T12 sequence: T8 sequence with I54M
# [23] = molecular target: T13, SIX6 (Homo sapiens, UniProt O95475 114-200, L143M)
# T13 sequence: T8 sequence with L30M, I54L
# [24] = molecular target: T14, SIX6 (Homo sapiens, UniProt O95475 114-200, L143I)
# T14 sequence: T8 sequence with L30I, I54L
# [25] = molecular target: T15, SIX6 (Homo sapiens, UniProt O95475 114-200, T165G)
# T15 sequence: T8 sequence with T52G, I54L
# [26] = molecular target: T16, SIX6 (Homo sapiens, UniProt O95475 114-200, T139Q)
# T16 sequence: T8 sequence with T26Q, I54L
# [27] = molecular target: T17, SIX6 (Homo sapiens, UniProt O95475 114-200, T165A)
# T17 sequence: T8 sequence with T52A, I54L
# [28] = molecular target: T18, SIX6 (Homo sapiens, UniProt O95475 114-200, L167V)
# T18 sequence: T8 sequence with I54V
# [29] = molecular target: T19, SIX6 (Homo sapiens, UniProt O95475 114-200)
# T19 sequence: T8 sequence with I54L
# [30] = molecular target: T20, SIX6 (Homo sapiens, UniProt O95475 114-200, T165I)
# T20 sequence: T8 sequence with T52I, I54L
# [31] = molecular target: HOXB9 (Homo sapiens, UniProt P17482 171-250, T197M)
# HOXB9 (Homo sapiens, UniProt P17482 171-250, T197M), sequence (P17482 171-250 T197M): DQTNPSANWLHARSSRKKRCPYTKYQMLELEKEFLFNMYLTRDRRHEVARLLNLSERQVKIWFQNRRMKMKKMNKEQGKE
# [32] = molecular target: HOXA7 (Homo sapiens, UniProt P31268 116-202)
# HOXA7 (Homo sapiens, UniProt P31268 116-202), sequence (P31268 116-202): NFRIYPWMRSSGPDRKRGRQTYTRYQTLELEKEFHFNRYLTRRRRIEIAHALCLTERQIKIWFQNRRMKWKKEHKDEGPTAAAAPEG
# [33] = molecular target: HOXC10 (Homo sapiens, UniProt Q9NYD6 254-340)
# HOXC10 (Homo sapiens, UniProt Q9NYD6 254-340), sequence (Q9NYD6 254-340): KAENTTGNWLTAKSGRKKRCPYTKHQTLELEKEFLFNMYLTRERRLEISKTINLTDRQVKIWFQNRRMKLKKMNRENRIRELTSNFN
# [34] = molecular target: HOXB6 (Homo sapiens, UniProt P17509 132-218, K202E)
# HOXB6 (Homo sapiens, UniProt P17509 132-218, K202E), sequence (P17509 132-218 K202E): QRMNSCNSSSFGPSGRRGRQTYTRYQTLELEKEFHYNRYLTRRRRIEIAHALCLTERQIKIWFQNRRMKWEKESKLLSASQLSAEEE
# [35] = molecular target: HOXB9 (Homo sapiens, UniProt P17482 171-250)
# HOXB9 (Homo sapiens, UniProt P17482 171-250), sequence (P17482 171-250): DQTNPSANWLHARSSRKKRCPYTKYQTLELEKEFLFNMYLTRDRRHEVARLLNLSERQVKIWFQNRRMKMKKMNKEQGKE
# [36] = molecular target: HOXC10 (Homo sapiens, UniProt Q9NYD6 254-340, K271E)
# HOXC10 (Homo sapiens, UniProt Q9NYD6 254-340, K271E), sequence (Q9NYD6 254-340 K271E): as the sequence (Q9NYD6 254-340) above, with K18E counted along it
# [37] = molecular target: HOXB9 (Homo sapiens, UniProt P17482 171-250, R186Q)
# HOXB9 (Homo sapiens, UniProt P17482 171-250, R186Q), sequence (P17482 171-250 R186Q): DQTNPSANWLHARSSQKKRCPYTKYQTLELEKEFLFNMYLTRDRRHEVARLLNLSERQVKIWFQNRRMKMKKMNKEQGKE
# [38] = molecular target: HOXC9 (Homo sapiens, UniProt P31274 178-260, R222W)
# HOXC9 (Homo sapiens, UniProt P31274 178-260, R222W), sequence (P31274 178-260 R222W): as the sequence (P31274 178-260) above, with R45W counted along it
# [39] = molecular target: HOXA7 (Homo sapiens, UniProt P31268 116-202, W177C)
# HOXA7 (Homo sapiens, UniProt P31268 116-202, W177C), sequence (P31268 116-202 W177C): as the sequence (P31268 116-202) above, with W62C counted along it
# [40] = molecular target: HOXB6 (Homo sapiens, UniProt P17509 132-218)
# HOXB6 (Homo sapiens, UniProt P17509 132-218), sequence (P17509 132-218): as the sequence (P17509 132-218 K202E) above, with E71K counted along it
# HOXA4 (Homo sapiens, UniProt Q00056 201-287, W262R), sequence (Q00056 201-287 W262R): as the sequence (Q00056 201-287 R217L) above, with L17R, W62R counted along it
sequence,measurement,setting,value
CCCCCTGC,binding signal,[1],"8.15 upbm affinity estimate (log intensity, higher = more binding, comparable within an allelic series)"
same,binding signal,[2],"9.55 upbm affinity estimate (log intensity, higher = more binding, comparable within an allelic series)"
same,binding signal,[3],"8.15 upbm affinity estimate (log intensity, higher = more binding, comparable within an allelic series)"
same,binding signal,[4],"8.11 upbm affinity estimate (log intensity, higher = more binding, comparable within an allelic series)"
same,binding signal,[5],"9.45 upbm affinity estimate (log intensity, higher = more binding, comparable within an allelic series)"
same,binding signal,[6],"9.12 upbm affinity estimate (log intensity, higher = more binding, comparable within an allelic series)"
same,binding signal,[7],"8.96 upbm affinity estimate (log intensity, higher = more binding, comparable within an allelic series)"
same,binding signal,[8],"9.26 upbm affinity estimate (log intensity, higher = more binding, comparable within an allelic series)"
same,binding signal,[9],"9.54 upbm affinity estimate (log intensity, higher = more binding, comparable within an allelic series)"
same,binding signal,[10],"9.34 upbm affinity estimate (log intensity, higher = more binding, comparable within an allelic series)"
same,binding signal,[11],"8.92 upbm affinity estimate (log intensity, higher = more binding, comparable within an allelic series)"
same,binding signal,[12],"9.59 upbm affinity estimate (log intensity, higher = more binding, comparable within an allelic series)"
CGATTACC,binding signal,[1],"10.2 upbm affinity estimate (log intensity, higher = more binding, comparable within an allelic series)"
ACGCATTA,binding signal,[1],"10.4 upbm affinity estimate (log intensity, higher = more binding, comparable within an allelic series)"
same,binding signal,[13],"11.2 upbm affinity estimate (log intensity, higher = more binding, comparable within an allelic series)"
same,binding signal,[14],"11.6 upbm affinity estimate (log intensity, higher = more binding, comparable within an allelic series)"
same,binding signal,[15],"11.2 upbm affinity estimate (log intensity, higher = more binding, comparable within an allelic series)"
same,binding signal,[16],"11.2 upbm affinity estimate (log intensity, higher = more binding, comparable within an allelic series)"
same,binding signal,[17],"10.9 upbm affinity estimate (log intensity, higher = more binding, comparable within an allelic series)"
ATGATATG,binding signal,[1],"9.57 upbm affinity estimate (log intensity, higher = more binding, comparable within an allelic series)"
same,binding signal,[18],"11.3 upbm affinity estimate (log intensity, higher = more binding, comparable within an allelic series)"
same,binding signal,[3],"9.91 upbm affinity estimate (log intensity, higher = more binding, comparable within an allelic series)"
same,binding signal,[19],"10.4 upbm affinity estimate (log intensity, higher = more binding, comparable within an allelic series)"
same,binding signal,[20],"11.3 upbm affinity estimate (log intensity, higher = more binding, comparable within an allelic series)"
same,binding signal,[21],"9.99 upbm affinity estimate (log intensity, higher = more binding, comparable within an allelic series)"
same,binding signal,[22],"10.7 upbm affinity estimate (log intensity, higher = more binding, comparable within an allelic series)"
same,binding signal,[23],"11.1 upbm affinity estimate (log intensity, higher = more binding, comparable within an allelic series)"
same,binding signal,[24],"10.5 upbm affinity estimate (log intensity, higher = more binding, comparable within an allelic series)"
same,binding signal,[25],"11.4 upbm affinity estimate (log intensity, higher = more binding, comparable within an allelic series)"
same,binding signal,[26],"11.3 upbm affinity estimate (log intensity, higher = more binding, comparable within an allelic series)"
same,binding signal,[27],"11.2 upbm affinity estimate (log intensity, higher = more binding, comparable within an allelic series)"
same,binding signal,[28],"11.1 upbm affinity estimate (log intensity, higher = more binding, comparable within an allelic series)"
same,binding signal,[29],"11.1 upbm affinity estimate (log intensity, higher = more binding, comparable within an allelic series)"
same,binding signal,[30],"11.1 upbm affinity estimate (log intensity, higher = more binding, comparable within an allelic series)"
GCCATTAA,binding signal,[1],"11.8 upbm affinity estimate (log intensity, higher = more binding, comparable within an allelic series)"
same,binding signal,[31],"10.1 upbm affinity estimate (log intensity, higher = more binding, comparable within an allelic series)"
same,binding signal,[13],"12.9 upbm affinity estimate (log intensity, higher = more binding, comparable within an allelic series)"
same,binding signal,[3],"12.3 upbm affinity estimate (log intensity, higher = more binding, comparable within an allelic series)"
same,binding signal,[32],"11.9 upbm affinity estimate (log intensity, higher = more binding, comparable within an allelic series)"
same,binding signal,[33],"12.3 upbm affinity estimate (log intensity, higher = more binding, comparable within an allelic series)"
same,binding signal,[4],"11.6 upbm affinity estimate (log intensity, higher = more binding, comparable within an allelic series)"
same,binding signal,[34],"10 upbm affinity estimate (log intensity, higher = more binding, comparable within an allelic series)"
same,binding signal,[35],"12.2 upbm affinity estimate (log intensity, higher = more binding, comparable within an allelic series)"
same,binding signal,[15],"13 upbm affinity estimate (log intensity, higher = more binding, comparable within an allelic series)"
same,binding signal,[16],"12.8 upbm affinity estimate (log intensity, higher = more binding, comparable within an allelic series)"
same,binding signal,[36],"12.2 upbm affinity estimate (log intensity, higher = more binding, comparable within an allelic series)"
same,binding signal,[37],"12 upbm affinity estimate (log intensity, higher = more binding, comparable within an allelic series)"
same,binding signal,[38],"10.9 upbm affinity estimate (log intensity, higher = more binding, comparable within an allelic series)"
same,binding signal,[39],"8.78 upbm affinity estimate (log intensity, higher = more binding, comparable within an allelic series)"
same,binding signal,[40],"12.2 upbm affinity estimate (log intensity, higher = more binding, comparable within an allelic series)"
